Only some compounds are listed: those with a hit (about 4.3% of all), similar ones and a draw of the others.
NadD block: blocks S. aureus nicotinate mononucleotide adenylyltransferase; actives 0.78% (n = 360,000); inhibition, % at 20 µM; purified NadD enzyme, colorimetric absorbance read-out; AID 602399; in the data active = inhibition above about 26%
NR3A LBD binder: NR3A (human) ligand-binding domain modulation; actives 2.5% (n = 340,000); Tm shift relative to glycine control, % at 25 µM; NR3A LBD differential scanning fluorimetry, Tm shift; 0% = protein alone, 100% = glycine-bound protein;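 active = melting temperature shift of at least 10% of the positive control shift, at one fixed dose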
rCAG binder: binds r(CAG) RNA repeats; inhibition, % at 3 µM; actives 1.3% (n = 370,000); r(CAG) RNA repeat, TO-PRO-1 dye displacement fluorescence; AID 651821;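 active = inhibition above the plate cutoff, the mean of all test compounds on that plate plus 3 SD, cut at about 35% in these data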;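 also: 0% = DMSO alone and 100% = 100 µM mitoxantrone as full dye displacement; higher means more dye released from RNA so lower well fluorescence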
FAS-TE inh: blocks the thioesterase domain of human fatty acid synthase; recombinant FAS-TE, OMFH fluorogenic substrate, fluorescence endpoint; P49327; actives 0.67% (n = 360,000); AID 602261; inhibition, % at 15 µM;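 active = compounds whose normalised, plate-corrected inhibition of enzyme fluorescence in the single-dose primary screen is 50% or more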;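 also: 0% = DMSO with enzyme and 100% = substrate without enzyme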
* hit, by the source's call; nt = not tested or not shown.

SMILES	NadD block	NR3A LBD binder	rCAG binder	FAS-TE inh
Cc1cc(S(=O)(=O)N(Cc2ccc(F)cc2)CC2CCCO2)ccc1-n1cnnn1 (centres undefined)	-7	2	-5	13
CCc1cc(-c2[nH]ncc2-c2ccc3c(c2)OCO3)c(O)cc1O	9	24*	5	-157
O=C(NCCc1ccccc1Cl)[C@@H]1CCCN1C(=O)[C@@H](NS(=O)(=O)c1ccc(F)cc1F)C1CCCCC1	nt	nt	2	nt
COc1cccc(CNC(=O)[C@H]2CCCN2C(=O)[C@H]2CCCN2C(=O)N2CCOCC2)c1	nt	nt	3	nt
Oc1cccc(Nc2nc(-c3ccccc3)nc3ccccc23)c1	-3	28*	24	20
CCCOc1cccc(C(=O)Nc2cccc(NC(=O)c3ccco3)c2)c1	-9	7	3	16
O=C(COC(=O)c1c2c(nc3ccccc13)/C(=C\c1cccs1)CCC2)Nc1ccccc1	11	17*	21	36
COc1ccc(N2CCN(CCNS(=O)(=O)c3ccccc3[N+](=O)[O-])CC2)cc1	nt	nt	2	nt
CC(=O)c1ccc(N2CCN(C(=O)COc3ccccc3F)CC2)c(F)c1	-8	10*	-1	-8
COc1ccccc1-c1cn(S(=O)(=O)c2ccc(C)cc2)nc1N	-1	-8	2	13
CC(C)C(=O)Oc1ccc(CO)cc1[C@H](CCN(C(C)C)C(C)C)c1ccccc1	nt	nt	0	nt
CCn1c(SCC(=O)Nc2ccc(NC(=O)c3cccs3)cc2)nnc1-c1cccnc1	3	21*	4	-4
S=C(Nc1ccc(Oc2ccccc2)cc1)NC1CCCCC1	-5	5	3	20
CC(=O)N1CCCN(C(=O)CN2C(=O)CC(C)(C)S(=O)(=O)c3ccccc32)CC1	nt	nt	-1	nt
O=C(C1CCCN(S(=O)(=O)c2cccc3ccccc23)C1)N1CCN(Cc2ccccc2)CC1 (centres undefined)	nt	nt	5	nt
Cc1cccc(CNC(=O)NC2CCCCN(Cc3cccc(Cl)c3)C2=O)c1 (centres undefined)	nt	nt	1	nt
CCCCCCN1CCS(=O)(=O)N(Cc2ccc(Cl)cc2)C(C(=O)OC)C1 (centres undefined)	nt	nt	-1	nt
Cc1nnc(N/N=C/c2c[nH]c3ccccc23)[nH]c1=O	-7	25*	7	-8
COc1ccc(C(=O)Nc2ccccc2C(=O)N/N=C/c2cccc3ccccc23)cc1	11	14*	-1	26
COCCCNC(=O)CCn1c(=O)c2ccccc2n(Cc2cccc([N+](=O)[O-])c2)c1=O	-1	0	-5	42
CCOc1ccc(C(=O)Nc2ccc(-c3nc4ccccc4[nH]3)cc2)cc1[N+](=O)[O-]	17	212*	11	5
CCN(CC)C(=O)CC[C@H]1CC[C@]2(CCCN(S(=O)(=O)C3CCCCC3)C2)O1	nt	nt	-2	nt
COCc1[nH]nc2c1C(c1cccc(C(F)(F)F)c1)N(c1ccccc1)C2=O (centres undefined)	nt	nt	-1	nt
CCOc1ccc(NC(=S)NCc2nc3ccccc3[nH]2)cc1	2	-3	0	0
O=C(NCCc1ccccc1)OCc1cn(-c2ccccc2Cl)nn1	nt	nt	3	nt
SMILES	NadD block	NR3A LBD binder	rCAG binder	FAS-TE inh
COc1ccc(CCC(N)=O)cc1OC	-1	-5	5	-8
O=C(NCCN1C(=O)S/C(=C\c2ccc(Cl)c(Cl)c2)C1=O)C1COc2ccccc2O1 (centres undefined)	16	1	2	27
CCOC(=O)c1snc(-c2ccc(F)cc2)c1N	-7	14*	3	2
CCOc1ccc(N2C(=O)Nc3ccc(Br)cc3C2(O)C(=O)NCCCN(C)C)cc1 (centres undefined)	-7	12*	3	-4
Cc1cccc(OCC(=O)Nc2ccc(C(=O)Nc3ccccc3C(=O)O)cc2)c1C	7	9	41*	22
O=C(Nc1ccc(Cl)c(Cl)c1)c1ccc(Cn2cc(Cl)cn2)cc1	-1	24*	12	24
CS(=O)(=O)c1ccc2nc(NC(=O)Nc3ccc(Cl)c(Cl)c3)sc2c1	17	31*	24	3
Fc1ccccc1Cn1ccc2ccc(-c3ccc4ccn(Cc5ccccc5)c4c3)cc21	nt	nt	8	nt
C/C(=N/NC(=O)CSc1nnc(SCc2ccc(C)cc2)s1)c1cccc(O)c1	nt	nt	7	nt
Cc1ccc(S(=O)(=O)NC(C)C(=O)Nc2cccc([N+](=O)[O-])c2)cc1 (centres undefined)	-7	2	3	0
COc1ccc(S(=O)(=O)N2CCCc3nc(-c4ccc(F)cc4)ccc32)cc1	nt	nt	0	nt
C[C@@H]1CCN(C2CC2)S(=O)(=O)c2c(cccc2N2CCC[C@@H]2C)O1	nt	nt	5	nt
CC(=O)Nc1ccc2c(c1)CCc1ccccc1-2	-6	10*	-1	0
CC(=O)CC[C@@H]1CC[C@]2(CCCN(S(C)(=O)=O)C2)O1	nt	nt	3	nt
CCCc1cc2c(O)ccc(O)c2c(=O)o1	nt	nt	5	nt
CSCCC(NC(=O)c1ccccc1)C(=O)N(C)CC(=O)Nc1ccc(N2CCOCC2)cc1 (centres undefined)	-6	13*	-7	1
CC(Oc1ccc(Cl)cc1Cl)c1nc(-c2ccc(NC(=O)c3ccncc3)cc2)no1 (centres undefined)	-9	22*	16	32
CC(=O)NC(=S)Nc1ccc(NC(=S)NC(=O)c2cccs2)cc1	5	2	0	0
Oc1ccc(-c2csc(Nc3ccccn3)n2)cc1	3	31*	4	2
COc1ccccc1-c1cc(C(F)(F)F)n2ncc(S(=O)(=O)c3ccccc3)c2n1	2	24*	0	22
CCOC(=O)c1sc(NC(=O)Nc2ccccc2Cl)cc1C	-1	28*	21	25
O=C(O)c1ccc(-c2ccc(/C=C3\NC(=O)N(Cc4ccc(Cl)cc4)C3=O)o2)cc1Cl	14	-4	53*	-2
O=C(c1cccnc1Cl)N1CCC(Oc2cccnc2)CC1	nt	nt	0	nt
Cc1cc(=O)[nH]c(SCC(=O)Nc2ccc(Cl)cc2)n1	nt	nt	1	nt
O=C(c1ccc(COc2ccc3ccccc3c2)o1)N1N=C(C(F)F)CC1(O)C(F)F (centres undefined)	1	20*	nt	35
SMILES	NadD block	NR3A LBD binder	rCAG binder	FAS-TE inh
COc1cc2ccccc2cc1C(=O)Nc1ccc2oc(=O)ccc2c1	2	15*	7	2
O=C(/C=C/c1cccc([N+](=O)[O-])c1)Nc1ccc(NC(=O)c2cccs2)cc1	14	25*	2	0
CC(CCc1ccccc1)NC(=O)COc1ccc(S(=O)(=O)N2CCOCC2)cc1[N+](=O)[O-] (centres undefined)	-4	13*	-3	-3
Cc1ccc(S(=O)(=O)NCCc2c[nH]c3ccccc23)cc1	-8	23*	1	7
N#Cc1c(NC(=S)NC(=O)Cc2cccs2)sc2c1CCCCC2	24	20*	14	26
Cc1onc(-c2c(F)cccc2Cl)c1C(=O)OCC(=O)c1c[nH]c2ccccc12	-11	13*	11	20
